Data reported in the supplement of paper PMC10338343.
± gives the standard deviation.

Assays:
[1] = test system: MILI (PIWIL2) piRISC loaded with piRNA #1 (26 nt); test: pre-steady-state target cleavage rate (min^-1); guide: piRNA #1 5'p-UGAGGUAGUAGGUUGUAUAGUAUCCA; higher = faster piRNA-guided slicing of the target; conditions: auxiliary factor: 500 nM mouse GTSF1
Summary of the method: (§1)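 In Cleave-'n-Seq, a transcribed, DNA-blocked target RNA library (0.1 nM) was combined with 1 nM active affinity-purified piRISC bearing one synthetic guide, with or without 500 nM GTSF1 partner protein. Reactions ran in HEPES–potassium acetate buffer at 33 °C for 0–8 or 0–960 min. Uncleaved targets were sequenced and normalised to depth and to weakly complementary targets, three trials were pooled, and k3 was capped at 0.0001 min^-1. The pre-steady-state cleavage rate was obtained by fitting a burst-and-steady-state model.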

[2] = test system: EfPiwi piRISC loaded with piRNA #1 (26 nt); test: pre-steady-state target cleavage rate (min^-1); auxiliary factor: 500 nM Ephydatia muelleri Gtsf1; guide: piRNA #1 5'p-UGAGGUAGUAGGUUGUAUAGUAUCCA; MIWI and MILI are mouse PIWI proteins and EfPiwi is from a freshwater sponge; tags in brackets are library labels; higher = faster piRNA-guided slicing of the target
Summary of the method: as §1

GGAGACCUAUGAUAACAACCUACUACCUACA
pre-steady-state target cleavage rate [1]: 0.0036 ± 0.0024
pre-steady-state target cleavage rate [2]: < 0.0001

GGAGAGGAUACUAUACAACCGACUACCUCA
pre-steady-state target cleavage rate [1]: 0.00439 ± 0.0027
pre-steady-state target cleavage rate [2]: 0.00504 ± 0.002

GGAGACGAUACUAUACAACACUACUACCUCA
pre-steady-state target cleavage rate [1]: 0.00963 ± 0.0034
pre-steady-state target cleavage rate [2]: 0.00912 ± 0.0032

GGAGACCUUACUAUACAACCUACUACCCUCA
pre-steady-state target cleavage rate [1]: 0.17 ± 0.019
pre-steady-state target cleavage rate [2]: 0.00416 ± 0.0023

GGAGAGGAUACUAUACAUCCAACUACCUCA
pre-steady-state target cleavage rate [1]: 0.0065 ± 0.0019
pre-steady-state target cleavage rate [2]: 0.00419 ± 0.0022

GGAGACCUAACUAUACUACCUACUACCUCA
pre-steady-state target cleavage rate [1]: 0.125 ± 0.022
pre-steady-state target cleavage rate [2]: 0.00314 ± 0.0024

GGAGUGGAUACUAUAGAACCUACAACCUCA
pre-steady-state target cleavage rate [1]: 0.0134 ± 0.0034
pre-steady-state target cleavage rate [2]: 0.00234 ± 0.0015

GGAGACCUAUCUAUACAACCUAGUACCUCA
pre-steady-state target cleavage rate [1]: 0.0209 ± 0.0054
pre-steady-state target cleavage rate [2]: 0.00361 ± 0.0027

GGAGACCUAUCUAUACAACCCACUACCUCA
pre-steady-state target cleavage rate [1]: 0.0169 ± 0.0041
pre-steady-state target cleavage rate [2]: 0.00474 ± 0.0043

GGAGACCUUACUAUACAACGUACUACGUCA
pre-steady-state target cleavage rate [1]: 0.00879 ± 0.0038
pre-steady-state target cleavage rate [2]: 0.00267 ± 0.0018

GGAGUGGAUACUAUACACCUACUACCUCA
pre-steady-state target cleavage rate [1]: 0.0342 ± 0.0053
pre-steady-state target cleavage rate [2]: 0.157 ± 0.056

GGAGUGGAUACUAUACAAGCUACAACCUCA
pre-steady-state target cleavage rate [1]: 0.142 ± 0.014
pre-steady-state target cleavage rate [2]: 0.00371 ± 0.0018

GGAGUGAGAUACUAUACAACCUACUACCUCA
pre-steady-state target cleavage rate [1]: 0.189 ± 0.012
pre-steady-state target cleavage rate [2]: 0.0362 ± 0.015

GGAGAGGAUACUUUACAACCUACUACCUGA
pre-steady-state target cleavage rate [1]: 0.0593 ± 0.011
pre-steady-state target cleavage rate [2]: 0.00329 ± 0.0017

GGAGACCAUACUGUACAACCUACUACCUCA
pre-steady-state target cleavage rate [1]: 0.079 ± 0.012
pre-steady-state target cleavage rate [2]: 0.0144 ± 0.0056

GGAGACCUUACUAAACAACCUACUACCUCA
pre-steady-state target cleavage rate [1]: 0.112 ± 0.012
pre-steady-state target cleavage rate [2]: 0.00463 ± 0.0036

GGAGUGGAUACUAUACAACCUACUACCUA
pre-steady-state target cleavage rate [1]: 0.103 ± 0.014
pre-steady-state target cleavage rate [2]: 0.249 ± 0.092

GGAGACGAUACUAUAGAACCUACUUCCUCA
pre-steady-state target cleavage rate [1]: 0.0055 ± 0.0044
pre-steady-state target cleavage rate [2]: 0.00251 ± 0.0022

GGAGAGGAUUACUAUACAACCUACUACCUCA
pre-steady-state target cleavage rate [1]: 0.132 ± 0.0095
pre-steady-state target cleavage rate [2]: 0.0829 ± 0.03

GGAGUGGAUUCUAUACAACGUACUACCUCA
pre-steady-state target cleavage rate [1]: 0.0287 ± 0.0031
pre-steady-state target cleavage rate [2]: 0.00313 ± 0.0019
